# Molecular target: AgAbp1
# Experiment: SPOT peptide array binding signal intensity (averaged, normalized) (arbitrary units (background-subtracted, floor 0; scale differs between SH3 domains)); higher = stronger binding of the SH3 domain to the peptide
# In short: (§1)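 GST-fused SH3 domains from four yeast species were expressed in E. coli BL21(DE3), purified on glutathione Sepharose and incubated at 10 μg/ml overnight at 4°C in TBS-based blocking buffer on cellulose membranes carrying synthetic 15-mer peptides, with cysteines replaced by serines. Bound protein was detected with anti-GST antibody, an HRP anti-mouse secondary and luminol, then imaged and quantified with Genespotter. Binding signal is the normalized, background-subtracted spot intensity averaged over replicates, in arbitrary units that differ between domains.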
row,Binder,SPOT peptide array binding signal intensity
1,VQPTAAPATPPRHIS,≤ 0
2,EEEEEHPPLPARRKS,≤ 0

# Molecular target: AgBbc1
# Experiment: as above
# In short: as §1
row,Binder,SPOT peptide array binding signal intensity
1,VQPTAAPATPPRHIS,≤ 0
2,EEEEEHPPLPARRKS,23.2

# Molecular target: AgBem1-D1
# Experiment: as above
# In short: as §1
row,Binder,SPOT peptide array binding signal intensity
1,VQPTAAPATPPRHIS,≤ 0
2,EEEEEHPPLPARRKS,≤ 0

# Molecular target: AgBzz1-D1
# Experiment: as above
# In short: as §1
row,Binder,SPOT peptide array binding signal intensity
1,VQPTAAPATPPRHIS,≤ 0
2,EEEEEHPPLPARRKS,9

# Molecular target: AgBzz1-D2
# Experiment: as above
# In short: as §1
row,Binder,SPOT peptide array binding signal intensity
1,VQPTAAPATPPRHIS,≤ 0
2,EEEEEHPPLPARRKS,27.5

# Molecular target: AgCyk3
# Experiment: as above
# In short: as §1
row,Binder,SPOT peptide array binding signal intensity
1,VQPTAAPATPPRHIS,≤ 0
2,EEEEEHPPLPARRKS,≤ 0

# Molecular target: AgFus1
# Experiment: as above
# In short: as §1
row,Binder,SPOT peptide array binding signal intensity
1,VQPTAAPATPPRHIS,≤ 0
2,EEEEEHPPLPARRKS,≤ 0

# Molecular target: AgHof1
# Experiment: as above
# In short: as §1
row,Binder,SPOT peptide array binding signal intensity
1,VQPTAAPATPPRHIS,≤ 0
2,EEEEEHPPLPARRKS,3

# Molecular target: AgHse1
# Experiment: as above
# In short: as §1
row,Binder,SPOT peptide array binding signal intensity
1,VQPTAAPATPPRHIS,5.5
2,EEEEEHPPLPARRKS,3.5

# Molecular target: AgLsb1
# Experiment: as above
# In short: as §1
row,Binder,SPOT peptide array binding signal intensity
1,VQPTAAPATPPRHIS,8
2,EEEEEHPPLPARRKS,20.5

# Molecular target: AgLsb4
# Experiment: as above
# In short: as §1
row,Binder,SPOT peptide array binding signal intensity
1,VQPTAAPATPPRHIS,964
2,EEEEEHPPLPARRKS,7880

# Molecular target: AgMyo5
# Experiment: as above
# In short: as §1
row,Binder,SPOT peptide array binding signal intensity
1,VQPTAAPATPPRHIS,≤ 0
2,EEEEEHPPLPARRKS,0.5

# Molecular target: AgNbp2
# Experiment: as above
# In short: as §1
row,Binder,SPOT peptide array binding signal intensity
1,VQPTAAPATPPRHIS,≤ 0
2,EEEEEHPPLPARRKS,≤ 0

# Molecular target: AgRvs167
# Experiment: as above
# In short: as §1
row,Binder,SPOT peptide array binding signal intensity
1,VQPTAAPATPPRHIS,43.6
2,EEEEEHPPLPARRKS,61

# Molecular target: AgSho1
# Experiment: as above
# In short: as §1
row,Binder,SPOT peptide array binding signal intensity
1,VQPTAAPATPPRHIS,≤ 0
2,EEEEEHPPLPARRKS,8

# Molecular target: AgSla1-D1-D2
# Experiment: as above
# In short: as §1
row,Binder,SPOT peptide array binding signal intensity
1,VQPTAAPATPPRHIS,≤ 0
2,EEEEEHPPLPARRKS,4.5

# Molecular target: AgSla1-D3
# Experiment: as above
# In short: as §1
row,Binder,SPOT peptide array binding signal intensity
1,VQPTAAPATPPRHIS,≤ 0
2,EEEEEHPPLPARRKS,≤ 0

# Molecular target: CaAbp1-D1
# Experiment: as above
# In short: as §1
row,Binder,SPOT peptide array binding signal intensity
1,VQPTAAPATPPRHIS,≤ 0
2,EEEEEHPPLPARRKS,8.5

# Molecular target: CaAbp1-D2
# Experiment: as above
# In short: as §1
row,Binder,SPOT peptide array binding signal intensity
1,VQPTAAPATPPRHIS,≤ 0
2,EEEEEHPPLPARRKS,≤ 0

# Molecular target: CaBbc1
# Experiment: as above
# In short: as §1
row,Binder,SPOT peptide array binding signal intensity
1,VQPTAAPATPPRHIS,78.6
2,EEEEEHPPLPARRKS,50.5

# Molecular target: CaBem1-D1
# Experiment: as above
# In short: as §1
row,Binder,SPOT peptide array binding signal intensity
1,VQPTAAPATPPRHIS,5
2,EEEEEHPPLPARRKS,≤ 0

# Molecular target: CaBzz1-D1
# Experiment: as above
# In short: as §1
row,Binder,SPOT peptide array binding signal intensity
1,VQPTAAPATPPRHIS,≤ 0
2,EEEEEHPPLPARRKS,≤ 0

# Molecular target: CaBzz1-D2
# Experiment: as above
# In short: as §1
row,Binder,SPOT peptide array binding signal intensity
1,VQPTAAPATPPRHIS,≤ 0
2,EEEEEHPPLPARRKS,≤ 0

# Molecular target: CaCyk3
# Experiment: as above
# In short: as §1
row,Binder,SPOT peptide array binding signal intensity
1,VQPTAAPATPPRHIS,≤ 0
2,EEEEEHPPLPARRKS,≤ 0

# Molecular target: CaFus1
# Experiment: as above
# In short: as §1
row,Binder,SPOT peptide array binding signal intensity
1,VQPTAAPATPPRHIS,≤ 0
2,EEEEEHPPLPARRKS,9.5

# Molecular target: CaHof1
# Experiment: as above
# In short: as §1
row,Binder,SPOT peptide array binding signal intensity
1,VQPTAAPATPPRHIS,≤ 0
2,EEEEEHPPLPARRKS,8.5

# Molecular target: CaHse1
# Experiment: as above
# In short: as §1
row,Binder,SPOT peptide array binding signal intensity
1,VQPTAAPATPPRHIS,5.25
2,EEEEEHPPLPARRKS,13

# Molecular target: CaLsb1
# Experiment: as above
# In short: as §1
row,Binder,SPOT peptide array binding signal intensity
1,VQPTAAPATPPRHIS,≤ 0
2,EEEEEHPPLPARRKS,10.8

# Molecular target: CaLsb4
# Experiment: as above
# In short: as §1
row,Binder,SPOT peptide array binding signal intensity
1,VQPTAAPATPPRHIS,2000
2,EEEEEHPPLPARRKS,5520

# Molecular target: CaMyo5
# Experiment: as above
# In short: as §1
row,Binder,SPOT peptide array binding signal intensity
1,VQPTAAPATPPRHIS,≤ 0
2,EEEEEHPPLPARRKS,1.75

# Molecular target: CaNbp2
# Experiment: as above
# In short: as §1
row,Binder,SPOT peptide array binding signal intensity
1,EEEEEHPPLPARRKS,≤ 0

# Molecular target: CaRvs167
# Experiment: as above
# In short: as §1
row,Binder,SPOT peptide array binding signal intensity
1,EEEEEHPPLPARRKS,408

# Molecular target: CaRvs167-3
# Experiment: as above
# In short: as §1
row,Binder,SPOT peptide array binding signal intensity
1,EEEEEHPPLPARRKS,6.5

# Molecular target: CaSho1
# Experiment: as above
# In short: as §1
row,Binder,SPOT peptide array binding signal intensity
1,EEEEEHPPLPARRKS,≤ 0

# Molecular target: CaSla1-D1-D2
# Experiment: as above
# In short: as §1
row,Binder,SPOT peptide array binding signal intensity
1,EEEEEHPPLPARRKS,≤ 0

# Molecular target: CaSla1-D3
# Experiment: as above
# In short: as §1
row,Binder,SPOT peptide array binding signal intensity
1,EEEEEHPPLPARRKS,≤ 0

# Molecular target: ScAbp1
# Experiment: as above
# In short: as §1
row,Binder,SPOT peptide array binding signal intensity
1,EEEEEHPPLPARRKS,≤ 0

# Molecular target: ScBbc1
# Experiment: as above
# In short: as §1
row,Binder,SPOT peptide array binding signal intensity
1,EEEEEHPPLPARRKS,6.25

# Molecular target: ScBem1-D1
# Experiment: as above
# In short: as §1
row,Binder,SPOT peptide array binding signal intensity
1,EEEEEHPPLPARRKS,0.5

# Molecular target: ScBzz1-D1
# Experiment: as above
# In short: as §1
row,Binder,SPOT peptide array binding signal intensity
1,EEEEEHPPLPARRKS,16

# Molecular target: ScBzz1-D2
# Experiment: as above
# In short: as §1
row,Binder,SPOT peptide array binding signal intensity
1,EEEEEHPPLPARRKS,27.5

# Molecular target: ScCyk3
# Experiment: as above
# In short: as §1
row,Binder,SPOT peptide array binding signal intensity
1,EEEEEHPPLPARRKS,≤ 0

# Molecular target: ScFus1
# Experiment: as above
# In short: as §1
row,Binder,SPOT peptide array binding signal intensity
1,EEEEEHPPLPARRKS,4

# Molecular target: ScHof1
# Experiment: as above
# In short: as §1
row,Binder,SPOT peptide array binding signal intensity
1,EEEEEHPPLPARRKS,4.25

# Molecular target: ScHse1
# Experiment: as above
# In short: as §1
row,Binder,SPOT peptide array binding signal intensity
1,EEEEEHPPLPARRKS,≤ 0

# Molecular target: ScLsb1
# Experiment: as above
# In short: as §1
row,Binder,SPOT peptide array binding signal intensity
1,EEEEEHPPLPARRKS,444

# Molecular target: ScLsb2
# Experiment: as above
# In short: as §1
row,Binder,SPOT peptide array binding signal intensity
1,EEEEEHPPLPARRKS,17

# Molecular target: ScLsb3
# Experiment: as above
# In short: as §1
row,Binder,SPOT peptide array binding signal intensity
1,EEEEEHPPLPARRKS,9930

# Molecular target: ScLsb4
# Experiment: as above
# In short: as §1
row,Binder,SPOT peptide array binding signal intensity
1,EEEEEHPPLPARRKS,3690

# Molecular target: ScMyo3
# Experiment: as above
# In short: as §1
row,Binder,SPOT peptide array binding signal intensity
1,EEEEEHPPLPARRKS,≤ 0

# Molecular target: ScMyo5
# Experiment: as above
# In short: as §1
row,Binder,SPOT peptide array binding signal intensity
1,EEEEEHPPLPARRKS,≤ 0

# Molecular target: ScNbp2
# Experiment: as above
# In short: as §1
row,Binder,SPOT peptide array binding signal intensity
1,EEEEEHPPLPARRKS,≤ 0

# Molecular target: ScPex13
# Experiment: as above
# In short: as §1
row,Binder,SPOT peptide array binding signal intensity
1,EEEEEHPPLPARRKS,656

# Molecular target: ScRvs167
# Experiment: as above
# In short: as §1
row,Binder,SPOT peptide array binding signal intensity
1,EEEEEHPPLPARRKS,1940

# Molecular target: ScSho1
# Experiment: as above
# In short: as §1
row,Binder,SPOT peptide array binding signal intensity
1,EEEEEHPPLPARRKS,≤ 0

# Molecular target: ScSla1-D1-D2
# Experiment: as above
# In short: as §1
row,Binder,SPOT peptide array binding signal intensity
1,EEEEEHPPLPARRKS,102

# Molecular target: ScSla1-D3
# Experiment: as above
# In short: as §1
row,Binder,SPOT peptide array binding signal intensity
1,EEEEEHPPLPARRKS,≤ 0

# Molecular target: SpAbp1-D1
# Experiment: as above
# In short: as §1
row,Binder,SPOT peptide array binding signal intensity
1,EEEEEHPPLPARRKS,≤ 0

# Molecular target: SpBbc1
# Experiment: as above
# In short: as §1
row,Binder,SPOT peptide array binding signal intensity
1,EEEEEHPPLPARRKS,1.5

# Molecular target: SpBzz1-D1
# Experiment: as above
# In short: as §1
row,Binder,SPOT peptide array binding signal intensity
1,EEEEEHPPLPARRKS,17

# Molecular target: SpBzz1-D2
# Experiment: as above
# In short: as §1
row,Binder,SPOT peptide array binding signal intensity
1,EEEEEHPPLPARRKS,2

# Molecular target: SpCyk3
# Experiment: as above
# In short: as §1
row,Binder,SPOT peptide array binding signal intensity
1,EEEEEHPPLPARRKS,≤ 0

# Molecular target: SpHof1
# Experiment: as above
# In short: as §1
row,Binder,SPOT peptide array binding signal intensity
1,EEEEEHPPLPARRKS,0.5

# Molecular target: SpHof1-2
# Experiment: as above
# In short: as §1
row,Binder,SPOT peptide array binding signal intensity
1,EEEEEHPPLPARRKS,1

# Molecular target: SpHof1-3
# Experiment: as above
# In short: as §1
row,Binder,SPOT peptide array binding signal intensity
1,EEEEEHPPLPARRKS,1

# Molecular target: SpHse1
# Experiment: as above
# In short: as §1
row,Binder,SPOT peptide array binding signal intensity
1,EEEEEHPPLPARRKS,1

# Molecular target: SpLsb1
# Experiment: as above
# In short: as §1
row,Binder,SPOT peptide array binding signal intensity
1,EEEEEHPPLPARRKS,10

# Molecular target: SpLsb4
# Experiment: as above
# In short: as §1
row,Binder,SPOT peptide array binding signal intensity
1,EEEEEHPPLPARRKS,7640

# Molecular target: SpMyo1
# Experiment: as above
# In short: as §1
row,Binder,SPOT peptide array binding signal intensity
1,EEEEEHPPLPARRKS,≤ 0

# Molecular target: SpNbp2
# Experiment: as above
# In short: as §1
row,Binder,SPOT peptide array binding signal intensity
1,EEEEEHPPLPARRKS,3.5

# Molecular target: SpPex13
# Experiment: as above
# In short: as §1
row,Binder,SPOT peptide array binding signal intensity
1,EEEEEHPPLPARRKS,≤ 0

# Molecular target: SpRvs167
# Experiment: as above
# In short: as §1
row,Binder,SPOT peptide array binding signal intensity
1,EEEEEHPPLPARRKS,1510

# Molecular target: SpSla1-D1-D2
# Experiment: as above
# In short: as §1
row,Binder,SPOT peptide array binding signal intensity
1,EEEEEHPPLPARRKS,≤ 0

# Molecular target: SpSla1-D3
# Experiment: as above
# In short: as §1
row,Binder,SPOT peptide array binding signal intensity
1,EEEEEHPPLPARRKS,5

# From the supplement of paper PMC4466140
